For two sequences, binding signal results are on record in article PMC7862700, “An all-to-all approach to the identification of sequence-specific readers for epigenetic DNA modifications on cytosine”.

Holding throughout (assay): DAPPL (digital affinity profiling via proximity ligation, sequencing); 10 mM Tris-HCl pH 7.5, 50 mM NaCl, 1 mM DTT, 4% glycerol, room temperature, 30 min; GST-TFs on glutathione beads, 16-mer random dsDNA library, 0.1% formaldehyde crosslink after washing; high values mean tight binding
Conditions in all cases: protein: recombinant; tags: N-terminal GST; dsDNA, one strand shown

One assay has as its target T1, FLI1 (Homo sapiens, UniProt Q01543 1-452).
T1 sequence: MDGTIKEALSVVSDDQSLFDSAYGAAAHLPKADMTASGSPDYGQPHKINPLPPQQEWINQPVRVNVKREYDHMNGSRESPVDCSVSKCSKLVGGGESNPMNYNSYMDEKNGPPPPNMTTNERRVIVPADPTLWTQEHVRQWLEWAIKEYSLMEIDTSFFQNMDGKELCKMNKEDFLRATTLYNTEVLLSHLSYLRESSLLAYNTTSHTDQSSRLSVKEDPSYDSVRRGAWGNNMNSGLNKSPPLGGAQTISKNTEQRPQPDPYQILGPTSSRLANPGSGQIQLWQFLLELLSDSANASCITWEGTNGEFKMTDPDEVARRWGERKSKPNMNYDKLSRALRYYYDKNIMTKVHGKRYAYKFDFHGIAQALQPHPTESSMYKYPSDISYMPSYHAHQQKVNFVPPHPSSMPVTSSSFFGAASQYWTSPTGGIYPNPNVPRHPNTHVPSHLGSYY
Summed up:
(§1)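 Beads coated with glutathione captured GST-fused human transcription factors that had been expressed in yeast, and the factors were then given DNA barcodes and pooled with a tag-only sample. The pools were incubated with 200 nmole of a random double-stranded 16-mer DNA library in Tris/NaCl/DTT/glycerol buffer for 30 min at room temperature, washed, crosslinked with 0.1% formaldehyde and proximity-ligated with BsaI/T4 ligase at 37 °C for 1 h. PCR amplification and Illumina NextSeq500 sequencing came last. Binding signal is each hexamer's read frequency for a factor divided by its frequency for the tag-only sample.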

A further assay addresses T2, ERG (Homo sapiens, UniProt P11308 1-479).
T2 sequence: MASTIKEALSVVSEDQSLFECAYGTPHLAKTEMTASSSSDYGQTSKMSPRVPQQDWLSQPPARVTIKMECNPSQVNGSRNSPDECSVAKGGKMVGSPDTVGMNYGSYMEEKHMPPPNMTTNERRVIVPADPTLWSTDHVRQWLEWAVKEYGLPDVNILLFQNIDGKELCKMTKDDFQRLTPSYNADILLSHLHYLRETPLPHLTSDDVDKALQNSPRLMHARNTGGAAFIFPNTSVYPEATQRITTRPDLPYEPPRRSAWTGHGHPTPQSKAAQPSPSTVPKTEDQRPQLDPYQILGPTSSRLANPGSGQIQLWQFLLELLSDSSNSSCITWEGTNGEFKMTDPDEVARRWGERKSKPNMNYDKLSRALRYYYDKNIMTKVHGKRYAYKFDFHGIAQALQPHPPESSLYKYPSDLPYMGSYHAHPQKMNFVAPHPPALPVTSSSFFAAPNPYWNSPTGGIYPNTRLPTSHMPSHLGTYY
Summed up:
as §1

A further assay deals with SPI1 (Homo sapiens, UniProt P17947 1-270). In outline:
as §1

Another assay concerns the target SPIB (Homo sapiens, UniProt Q01892 1-262). Summed up:
as §1

Another assay has as its target T3, ELK3 (Homo sapiens, UniProt P41970 1-407).
T3 sequence: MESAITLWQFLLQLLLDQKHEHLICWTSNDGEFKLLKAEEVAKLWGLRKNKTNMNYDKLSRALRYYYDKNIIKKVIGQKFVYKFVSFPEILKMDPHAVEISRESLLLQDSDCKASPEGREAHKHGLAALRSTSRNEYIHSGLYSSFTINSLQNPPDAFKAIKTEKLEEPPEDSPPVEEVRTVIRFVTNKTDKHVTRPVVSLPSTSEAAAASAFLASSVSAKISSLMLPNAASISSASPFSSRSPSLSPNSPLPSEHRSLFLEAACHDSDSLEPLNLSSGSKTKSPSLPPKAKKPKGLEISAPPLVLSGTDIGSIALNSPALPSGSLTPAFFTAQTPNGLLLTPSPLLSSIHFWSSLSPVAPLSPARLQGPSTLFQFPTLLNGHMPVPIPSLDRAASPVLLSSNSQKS
Summed up:
as §1

Another assay addresses T4, FEV (Homo sapiens, UniProt Q99581 1-238).
T4 sequence: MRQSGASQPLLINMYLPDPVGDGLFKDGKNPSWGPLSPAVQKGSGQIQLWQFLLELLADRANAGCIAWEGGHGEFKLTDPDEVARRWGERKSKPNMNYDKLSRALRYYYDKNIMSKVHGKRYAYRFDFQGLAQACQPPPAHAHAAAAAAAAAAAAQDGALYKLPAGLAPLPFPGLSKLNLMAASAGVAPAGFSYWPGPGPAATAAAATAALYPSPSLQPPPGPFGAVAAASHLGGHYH
Summed up: as §1

The next assay has as its target ETV5 (Homo sapiens, UniProt P41161 1-510). Summed up:
as §1

The target in the next assay is T5, SPIC (Homo sapiens, UniProt Q8N5J4 1-248).
T5 sequence: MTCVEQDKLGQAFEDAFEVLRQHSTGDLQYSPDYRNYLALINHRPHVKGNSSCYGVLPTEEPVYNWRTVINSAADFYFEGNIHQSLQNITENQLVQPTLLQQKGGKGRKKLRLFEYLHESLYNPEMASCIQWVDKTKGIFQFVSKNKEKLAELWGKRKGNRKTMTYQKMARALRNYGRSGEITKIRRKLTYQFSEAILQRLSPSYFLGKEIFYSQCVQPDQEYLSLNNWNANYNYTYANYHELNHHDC
In outline: as §1

A further assay concerns the target ELF4 (Homo sapiens, UniProt Q99607 1-663). In outline: as §1
A further assay deals with ETV1 (Homo sapiens, UniProt P50549 1-477). In outline: as §1
A further assay concerns the target T6, ETV3L (Homo sapiens, UniProt Q6ZN32 1-361).
T6 sequence: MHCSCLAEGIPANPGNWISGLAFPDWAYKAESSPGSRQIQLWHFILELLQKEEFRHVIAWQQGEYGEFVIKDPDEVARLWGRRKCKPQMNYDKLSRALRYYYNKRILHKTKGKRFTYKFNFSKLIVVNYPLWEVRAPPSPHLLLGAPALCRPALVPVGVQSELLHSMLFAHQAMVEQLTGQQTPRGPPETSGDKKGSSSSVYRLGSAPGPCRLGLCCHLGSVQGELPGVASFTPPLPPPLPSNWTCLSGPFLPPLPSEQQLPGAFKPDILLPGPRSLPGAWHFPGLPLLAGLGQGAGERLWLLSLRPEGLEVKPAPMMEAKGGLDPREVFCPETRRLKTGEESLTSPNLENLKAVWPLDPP
In outline: as §1

For another assay, the target named is T7, ETV3 (Homo sapiens, UniProt P41162-2 1-143).
T7 sequence: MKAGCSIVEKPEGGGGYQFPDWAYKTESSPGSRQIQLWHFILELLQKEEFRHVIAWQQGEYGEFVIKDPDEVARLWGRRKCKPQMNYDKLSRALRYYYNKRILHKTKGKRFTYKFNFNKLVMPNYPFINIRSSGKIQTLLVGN
In outline: as §1

The next assay has as its target ETV6 (Homo sapiens, UniProt P41212 1-452). Summed up: as §1
In a further assay the target is T8, ELK1 (Homo sapiens, UniProt P19419 1-428).
T8 sequence: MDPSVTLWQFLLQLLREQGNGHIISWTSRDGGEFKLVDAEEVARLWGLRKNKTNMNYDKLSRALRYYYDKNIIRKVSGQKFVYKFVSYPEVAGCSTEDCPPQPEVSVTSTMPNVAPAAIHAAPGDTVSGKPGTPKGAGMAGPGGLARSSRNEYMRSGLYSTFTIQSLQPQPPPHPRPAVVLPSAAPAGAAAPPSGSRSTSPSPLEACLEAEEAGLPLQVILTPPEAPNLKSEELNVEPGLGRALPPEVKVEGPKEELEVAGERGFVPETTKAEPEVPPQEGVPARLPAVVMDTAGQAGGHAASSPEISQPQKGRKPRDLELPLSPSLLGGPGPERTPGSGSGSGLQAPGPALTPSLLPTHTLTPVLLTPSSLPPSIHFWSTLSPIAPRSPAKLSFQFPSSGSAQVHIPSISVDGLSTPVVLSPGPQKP
In outline: as §1

In another assay the target is T9, GABPA (Homo sapiens, UniProt Q06546 1-454).
T9 sequence: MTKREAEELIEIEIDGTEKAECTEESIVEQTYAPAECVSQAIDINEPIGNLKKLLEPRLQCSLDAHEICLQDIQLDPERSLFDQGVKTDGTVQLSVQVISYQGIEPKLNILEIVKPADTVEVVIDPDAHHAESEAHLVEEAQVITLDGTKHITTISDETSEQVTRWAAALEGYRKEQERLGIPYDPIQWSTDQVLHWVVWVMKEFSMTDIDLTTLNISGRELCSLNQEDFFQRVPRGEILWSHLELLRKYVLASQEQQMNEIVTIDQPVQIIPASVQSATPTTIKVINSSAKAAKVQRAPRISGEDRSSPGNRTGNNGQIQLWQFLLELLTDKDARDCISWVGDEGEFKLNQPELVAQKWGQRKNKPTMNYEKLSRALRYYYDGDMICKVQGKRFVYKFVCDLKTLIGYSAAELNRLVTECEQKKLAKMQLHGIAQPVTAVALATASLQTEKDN
In outline: as §1

The target in another assay is T10, EHF (Homo sapiens, UniProt Q9NZC4 1-300).
T10 sequence: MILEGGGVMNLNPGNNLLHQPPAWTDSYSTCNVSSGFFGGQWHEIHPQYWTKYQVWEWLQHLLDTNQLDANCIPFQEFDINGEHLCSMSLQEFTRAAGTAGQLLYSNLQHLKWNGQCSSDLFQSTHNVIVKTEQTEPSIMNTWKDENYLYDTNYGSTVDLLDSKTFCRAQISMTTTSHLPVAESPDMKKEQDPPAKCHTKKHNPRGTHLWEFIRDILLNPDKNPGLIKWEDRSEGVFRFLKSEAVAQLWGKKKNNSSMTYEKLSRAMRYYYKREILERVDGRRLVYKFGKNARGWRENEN
In outline:
as §1

Another assay concerns the target T11, ERF (Homo sapiens, UniProt P50548 1-548).
T11 sequence: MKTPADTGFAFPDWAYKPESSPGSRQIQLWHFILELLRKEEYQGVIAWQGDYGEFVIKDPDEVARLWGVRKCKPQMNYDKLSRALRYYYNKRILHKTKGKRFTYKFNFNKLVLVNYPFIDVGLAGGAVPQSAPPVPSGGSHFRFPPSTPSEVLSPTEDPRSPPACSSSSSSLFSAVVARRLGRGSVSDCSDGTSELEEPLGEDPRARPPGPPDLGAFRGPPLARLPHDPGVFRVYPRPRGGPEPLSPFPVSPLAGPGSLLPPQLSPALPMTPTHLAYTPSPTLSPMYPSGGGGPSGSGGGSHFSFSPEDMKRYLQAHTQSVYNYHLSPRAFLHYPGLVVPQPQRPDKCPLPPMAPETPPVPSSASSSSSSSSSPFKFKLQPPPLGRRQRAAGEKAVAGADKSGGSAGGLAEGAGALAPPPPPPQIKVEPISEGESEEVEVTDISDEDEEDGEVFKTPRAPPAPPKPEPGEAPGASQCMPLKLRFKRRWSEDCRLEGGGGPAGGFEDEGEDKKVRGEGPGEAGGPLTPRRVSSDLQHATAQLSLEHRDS
In outline:
as §1

For another assay, the target named is T12, ETS2 (Homo sapiens, UniProt P15036 1-469).
T12 sequence: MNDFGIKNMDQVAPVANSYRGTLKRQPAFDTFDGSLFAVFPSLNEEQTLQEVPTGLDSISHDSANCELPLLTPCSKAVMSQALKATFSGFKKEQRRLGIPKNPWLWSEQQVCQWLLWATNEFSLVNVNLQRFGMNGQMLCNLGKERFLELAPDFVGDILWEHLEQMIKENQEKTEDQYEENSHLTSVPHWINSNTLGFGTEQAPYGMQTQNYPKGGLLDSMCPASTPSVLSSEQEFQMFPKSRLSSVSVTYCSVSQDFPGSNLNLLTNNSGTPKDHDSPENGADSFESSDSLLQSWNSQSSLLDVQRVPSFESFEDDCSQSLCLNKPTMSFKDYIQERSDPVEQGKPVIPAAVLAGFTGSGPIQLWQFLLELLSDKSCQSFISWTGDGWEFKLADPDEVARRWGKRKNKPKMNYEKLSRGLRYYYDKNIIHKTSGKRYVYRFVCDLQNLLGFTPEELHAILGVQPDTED
Summed up:
as §1

Chain of ETV5 (P41161 whole entry): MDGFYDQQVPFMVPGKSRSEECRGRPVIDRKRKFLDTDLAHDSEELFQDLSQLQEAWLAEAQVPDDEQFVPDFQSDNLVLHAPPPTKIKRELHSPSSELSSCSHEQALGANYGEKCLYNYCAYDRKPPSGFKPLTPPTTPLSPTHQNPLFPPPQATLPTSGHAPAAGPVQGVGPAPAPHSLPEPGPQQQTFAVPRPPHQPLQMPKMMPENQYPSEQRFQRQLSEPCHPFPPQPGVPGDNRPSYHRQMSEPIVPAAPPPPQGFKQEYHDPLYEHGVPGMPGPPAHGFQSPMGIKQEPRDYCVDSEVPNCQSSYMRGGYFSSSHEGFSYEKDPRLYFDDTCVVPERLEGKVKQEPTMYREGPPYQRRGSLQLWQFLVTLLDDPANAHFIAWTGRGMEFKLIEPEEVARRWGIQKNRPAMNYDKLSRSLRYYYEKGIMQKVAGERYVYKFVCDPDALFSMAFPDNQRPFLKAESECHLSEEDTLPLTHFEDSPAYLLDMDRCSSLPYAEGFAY
Chain of SPIB (Q01892 whole entry): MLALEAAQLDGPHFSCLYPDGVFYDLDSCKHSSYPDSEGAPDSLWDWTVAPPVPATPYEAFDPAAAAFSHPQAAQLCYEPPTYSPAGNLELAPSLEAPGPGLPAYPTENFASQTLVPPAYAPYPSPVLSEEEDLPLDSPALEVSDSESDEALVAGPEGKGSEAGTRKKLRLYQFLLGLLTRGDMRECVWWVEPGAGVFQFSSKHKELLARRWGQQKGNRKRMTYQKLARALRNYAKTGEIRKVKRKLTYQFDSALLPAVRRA
Chain of ETV1 (P50549 whole entry): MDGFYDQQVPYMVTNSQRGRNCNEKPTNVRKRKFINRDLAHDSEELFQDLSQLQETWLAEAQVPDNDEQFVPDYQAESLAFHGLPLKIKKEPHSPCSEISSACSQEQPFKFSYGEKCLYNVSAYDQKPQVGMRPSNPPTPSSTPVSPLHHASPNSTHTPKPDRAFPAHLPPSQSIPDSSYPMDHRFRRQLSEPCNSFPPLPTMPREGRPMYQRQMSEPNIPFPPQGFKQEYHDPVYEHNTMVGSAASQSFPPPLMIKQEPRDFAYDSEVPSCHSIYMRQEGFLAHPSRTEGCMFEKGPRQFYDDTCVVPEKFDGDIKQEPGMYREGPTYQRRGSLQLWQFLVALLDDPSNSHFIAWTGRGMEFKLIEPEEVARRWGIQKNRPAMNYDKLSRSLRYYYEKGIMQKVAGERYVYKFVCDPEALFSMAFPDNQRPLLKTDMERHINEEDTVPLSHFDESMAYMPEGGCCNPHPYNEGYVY
Chain of ELF4 (Q99607 whole entry): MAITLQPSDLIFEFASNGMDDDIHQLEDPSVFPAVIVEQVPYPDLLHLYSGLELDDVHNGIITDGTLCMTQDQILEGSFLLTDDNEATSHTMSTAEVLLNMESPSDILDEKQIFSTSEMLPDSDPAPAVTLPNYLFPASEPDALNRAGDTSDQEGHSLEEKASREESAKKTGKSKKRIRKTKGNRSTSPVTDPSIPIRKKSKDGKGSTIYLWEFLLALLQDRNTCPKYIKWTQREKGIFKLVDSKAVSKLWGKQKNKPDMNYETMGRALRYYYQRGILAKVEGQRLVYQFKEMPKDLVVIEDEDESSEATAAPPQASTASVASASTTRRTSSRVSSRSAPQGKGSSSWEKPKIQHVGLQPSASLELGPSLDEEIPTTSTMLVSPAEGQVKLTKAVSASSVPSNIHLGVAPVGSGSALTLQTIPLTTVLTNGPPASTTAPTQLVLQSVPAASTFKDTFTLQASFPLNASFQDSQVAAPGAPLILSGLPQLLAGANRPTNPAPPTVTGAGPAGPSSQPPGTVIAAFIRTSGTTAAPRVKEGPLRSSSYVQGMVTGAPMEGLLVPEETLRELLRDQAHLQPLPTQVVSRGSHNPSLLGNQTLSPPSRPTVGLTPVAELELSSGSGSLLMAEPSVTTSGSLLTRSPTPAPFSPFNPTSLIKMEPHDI
Chain of ETV6 (P41212 whole entry): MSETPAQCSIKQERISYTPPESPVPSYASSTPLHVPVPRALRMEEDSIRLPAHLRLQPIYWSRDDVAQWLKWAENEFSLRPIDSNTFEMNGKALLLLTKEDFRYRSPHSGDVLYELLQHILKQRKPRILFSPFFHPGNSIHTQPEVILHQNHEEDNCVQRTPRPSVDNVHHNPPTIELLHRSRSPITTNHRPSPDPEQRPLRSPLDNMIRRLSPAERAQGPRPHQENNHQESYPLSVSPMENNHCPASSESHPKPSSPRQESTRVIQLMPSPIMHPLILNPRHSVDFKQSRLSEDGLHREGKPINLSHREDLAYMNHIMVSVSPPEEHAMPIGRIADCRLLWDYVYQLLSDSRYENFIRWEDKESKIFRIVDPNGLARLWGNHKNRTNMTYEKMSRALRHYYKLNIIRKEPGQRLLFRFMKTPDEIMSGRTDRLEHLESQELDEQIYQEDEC

On to AGTGCC, for which the binding signal with FLI1 is 1.06 fold enrichment (6-mer frequency, TF over GST control); in the assay with ERG it was 1.01 fold enrichment (6-mer frequency, TF over GST control); in the assay with SPI1, 1.32 fold enrichment (6-mer frequency, TF over GST control); in the assay with SPIB, 1.01 fold enrichment (6-mer frequency, TF over GST control); with ELK3, 1.05 fold enrichment (6-mer frequency, TF over GST control); in the assay with FEV, 1.04 fold enrichment (6-mer frequency, TF over GST control). The binding signal in the assay with ETV5 was 1.03 fold enrichment (6-mer frequency, TF over GST control); with SPIC, 1.19 fold enrichment (6-mer frequency, TF over GST control); with ELF4, 1.01 fold enrichment (6-mer frequency, TF over GST control); in the assay with ETV1, 1.04 fold enrichment (6-mer frequency, TF over GST control); with ETV3L, 1.07 fold enrichment (6-mer frequency, TF over GST control); with ETV3, 1.05 fold enrichment (6-mer frequency, TF over GST control). Besides, the binding signal in the assay with ETV6 was 1.16 fold enrichment (6-mer frequency, TF over GST control).

Take ATAGCG: the binding signal was 1.08 fold enrichment (6-mer frequency, TF over GST control) with FLI1; 1.03 fold enrichment (6-mer frequency, TF over GST control) in the assay with ELK1; 1.01 fold enrichment (6-mer frequency, TF over GST control) with GABPA; 1.05 fold enrichment (6-mer frequency, TF over GST control) with EHF; 1.07 fold enrichment (6-mer frequency, TF over GST control) with SPI1; 1.05 fold enrichment (6-mer frequency, TF over GST control) in the assay with ELK3. For the same sequence, the binding signal with ETV5 is 1.04 fold enrichment (6-mer frequency, TF over GST control); with SPIC, 1.03 fold enrichment (6-mer frequency, TF over GST control); in the assay with ERF, 1.1 fold enrichment (6-mer frequency, TF over GST control); with ETS2 it was 1 fold enrichment (6-mer frequency, TF over GST control).
